CHX counter: affects cycloheximide protein synthesis inhibition readout, counter-screen; max response, %; 12% of 300,000 active; AID 2314; cell reporter, cycloheximide protein synthesis inhibition counterscreen; in the data active = max response mostly above about 13%, no sharp cut-off; inactive = mostly below about 14%; note: read at 38.3 µM for the half of the compounds with a filed dose; 0% is about no effect
FBPA Giardia inh: inhibitors of Giardia lamblia fructose-1,6-bisphosphate aldolase. purified Giardia FBPA. Potency, µM (doses to about 59.6 µM), without a hit: at the highest dose activity, negative = inhibition, hits mostly inhibitors. 0.71% of 290,000 active. AID 2451; note: potency is the fitted concentration of half-maximal effect; % is set by controls: 0 for no effect and ±100 for the full control effect; nearly all actives have a fitted effect of over 55% in size
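40 nM FBPA preincubated 10 min at RT with compound (up to 57.5 uM final), then substrate plus GAPDH/TPI/NAD/arsenate coupling and diaphorase/resazurin added. Fluorescence read after 20 min at RT, 525/598 nm.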
LmPK inh: LmPK (Leishmania mexicana) enzyme inhibition | Q27686 | purified LmPK, Kinase-Glo ATP luminescence, 1 h | Potency, µM (doses to about 57.5 µM), for the others: at the top dose activity change, negative = inhibition, most hits filed as inhibitors | 0.37% of 290,000 active; note: potency is the fitted concentration of half-maximal effect; % is set by controls: 0 for no effect and ±100 for the full control effect
Target sequence (Q27686 whole entry, looked up): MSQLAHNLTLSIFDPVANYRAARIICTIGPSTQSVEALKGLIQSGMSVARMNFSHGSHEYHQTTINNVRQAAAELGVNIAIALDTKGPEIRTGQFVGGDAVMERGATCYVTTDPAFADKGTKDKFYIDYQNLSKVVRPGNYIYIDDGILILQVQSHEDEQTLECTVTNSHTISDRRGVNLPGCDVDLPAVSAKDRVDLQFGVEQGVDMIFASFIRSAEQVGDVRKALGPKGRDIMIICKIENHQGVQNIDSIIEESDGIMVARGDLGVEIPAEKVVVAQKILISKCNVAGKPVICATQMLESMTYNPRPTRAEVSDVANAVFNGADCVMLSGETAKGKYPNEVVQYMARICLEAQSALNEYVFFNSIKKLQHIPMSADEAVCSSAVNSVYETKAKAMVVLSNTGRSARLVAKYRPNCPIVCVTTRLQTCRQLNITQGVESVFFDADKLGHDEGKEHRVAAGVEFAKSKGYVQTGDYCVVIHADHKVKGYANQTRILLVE
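Pyruvate kinase activity monitored as ATP production (luciferase luminescence). Conditions: 0.1 nM enzyme, 0.5 mM PEP, 0.1 mM ADP, 1 h, RT; normalized against uninhibited and no-enzyme wells.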
TbPYK inhibitor: blocks Trypanosoma brucei pyruvate kinase | TbPYK enzyme, Kinase-Glo Plus ATP luminescence, 45 min | Potency, µM (top dose mostly 76.8 µM), for inactives: at the top dose activity, negative = inhibition, usual class: inhibitors | 0.12% of 410,000 active | AID 624173; note: potency is the fitted concentration of half-maximal effect; % is set by controls: 0 for no effect and ±100 for the full control effect; nearly all actives have a fitted effect of over 50% in size
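Quantitative HTS: titrated library compounds versus trypanosomal pyruvate kinase in TEA buffer (pH 7.2) containing KCl, MgCl2, BSA and Tween-20. Reactions were initiated with ADP, 130 uM final. Kinase-Glo Plus luminescence was read after 45 min at RT.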
RE007 growth inh: less growth of the S. pombe RE007 Vpr strain. AID 651644. S. pombe RE007 Vpr strain, BacTiter-Glo ATP luminescence, 24 h. 0.21% of 360,000 active. Potency, µM (series often up to 92.2 µM), for inactives: at the top dose activity change, negative = less growth, most hits filed as inhibitors; active = well fitted falling curve with a large enough effect; inconclusive = small, poorly fitted or top-dose-only effect; inactive = no such curve, though single readings can be large or run the other way; note: potency is the fitted concentration of half-maximal effect; % is set by controls: 0 for no effect and ±100 for the full control effect; nearly all actives have a fitted effect of over 50% in size
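Fission yeast RE007 carrying one integrated HIV-1 vpr copy, seeded at OD 0.01 in PMG+AL medium with 23 nL pinned compound. Grown 24 h at 30 degrees; viability read by BacTiter-Glo luminescence after 5 min.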
Shiga toxin inh: inhibitors of Shiga toxin in Vero cells | Vero cells, Shiga toxin protein synthesis inhibition reporter | inhibition, % at 38.7 µM | 9.2% of 290,000 active | AID 2315; in the data active = inhibition mostly above about 28%, no sharp cut-off; inactive = mostly below about 43%; note: 0% is about no effect
The depositor's hits bear a star; ? = inconclusive; . = no result shown; [ ] = another dose, or the depositor's remark. Only a selection was taken, and hits are over-represented in it overall. Unless noted, calls come from the whole dose curve; as a rule, active = well fitted curve in the direction sought with a large enough effect; inconclusive = small, poorly fitted or top-dose-only effect, or another doubt; inactive = no such curve, though single readings can be large; an effect the other way counts as inactive or inconclusive.

SMILES | CHX counter | FBPA Giardia inh | LmPK inh | TbPYK inhibitor | RE007 growth inh | Shiga toxin inh
Cn1c(SCc2ccc3c(c2)OCO3)nnc1-c1ccccc1 | 15* | 3% | -9% | 5% | 2% | 22*
CCOC(=O)c1cccc(NC(=O)CN2C(=O)c3ccccc3Sc3ncccc32)c1 | . | . | . | 5% | . | .
COCCNc1cnn(-c2ccccc2)c(=O)c1Cl | 25* | 5% | -5% | 5% | -1% | 39*
CC(=O)Nc1cccc(OC(=O)c2ccoc2C)c1 | 9.7* | ? | -1% | -3% | 5% | 13
COc1ccccc1CNc1ncc(-c2ccccc2)n1C | 21* | ? | -3% | 8% | -24% | 40*
COc1ccc(S(=O)(=O)N/N=C\c2ccc3c(c2)OCO3)cc1 | -1 | 8% | 3% | -9% | 12% | 18
Cn1c2ccccc2c(=O)c2cc(NCCCN3CCOCC3)ccc21 | . | . | . | -4% | -10% | .
Cc1ccc(-c2cc(C(=O)N/N=C/c3ccccc3O)n[nH]2)o1 | 34* | -3% | -3% | -2% | 0% | 60*
CCOC(=O)c1cccc(NC(=O)CCCn2nc(C)c3c(C)n(-c4ccccc4)nc3c2=O)c1 | . | . | . | -11% | . | .
Cc1c(Cl)cccc1NC(=O)CC(Cc1ccccc1)C(=O)O (stereo not given) | 3 | 4% | 2% | -16% | -4% | 19
CC(=O)c1cccc(NC(=O)c2cc(-c3ccco3)nc3ccccc23)c1 | 13 | -1% | 0% | 7% | -17% | 33*
CC(Oc1ccccc1)c1ccn[nH]1 (stereo not given) | -3 | 0% | 3% | 1% | -3% | 18
O=C(c1ccccc1)C1NC1c1ccccc1 (stereo not given) | 61* | 11% | 4% | 6% | -13% | 47*
CCc1ccc(NC(=O)Cn2c(=O)n(CCCC(=O)NCc3ccccc3OC)c(=O)c3ccccc32)cc1 | . | . | . | 1% | . | .
COc1ccc(-c2cc(C(=O)OC(C)C(=O)c3ccccc3)c3cccc(Cl)c3n2)cc1 (stereo not given) | . | . | . | -3% | . | .
COc1ccc(OC)c(NC(=O)C2=C(C)C(=O)OC23CCCCCC3)c1 | . | . | . | 4% | . | .
O=C(c1nnc(-c2ccccc2)o1)C1CC1 | 37* | 2% | -22% | 2% | -15% | 97*
COC(=O)c1c(S(C)(=O)=O)nc(-c2ccccc2)[nH]c1=O | -5 | 5% | 1% | -4% | 13% | 12
CC(C)OC(=O)CC(=O)CSc1nc2c(cc1C#N)CCCCCC2 | 15 | -3% | 1% | -4% | -12% | 17
COc1cc(C(C)=O)ccc1OCc1cc(C(=O)N2CCSCC2)no1 | 18 | 10% | 3% | 0% | 1% | 8
COc1ccccc1C(=O)Nc1nnc(S(=O)(=O)N2CCOCC2)s1 | 14* | . | 1% | -7% | -4% | 16
Cc1cc(OCC(=O)N(C)C2CCCCC2)ccc1Cl | 25* | 4% | -1% | -4% | 4% | 55
Clc1ccc(N=c2ssnc2Cl)nc1 | -3 | 0% | 2% | ? | ? | -2
C[C@@H]1Oc2ccccc2C=C1/C=C/C(=O)O | . | 0% | . | . | . | .
O=C(c1cc2cc(C(F)(F)F)ccc2s1)N1CCOCC1 | 36* | -1% | -9% | 1% | -5% | 84*
SMILES | CHX counter | FBPA Giardia inh | LmPK inh | TbPYK inhibitor | RE007 growth inh | Shiga toxin inh
O=C(CCCN1C(=O)c2cccc3cccc(c23)C1=O)N1CCN(c2ccc(F)cc2)CC1 | -1 | 4% | 7% | 0% | 3% | 10
Cc1nc(SCc2nc3c(C)cccc3[nH]2)c2oc3ccccc3c2n1 | . | . | . | 1% | . | .
O=S(=O)(c1cccs1)N1CCN(Cc2nc3ccccc3s2)CC1 | 38* | -17% | 2% | -4% | 4% | 49*
COc1ccc2nc(-c3ccc(N(C)C)cc3)sc2c1 | 32* | -2% | . | . | . | 25*
O=c1[nH]c(=S)[nH]c(O)c1N=Nc1ccc(-c2ccccc2)cc1[N+](=O)[O-] | 17* | -3% | -10% | . | . | 58*
O=[N+]([O-])c1cccnc1Sc1n[nH]c(-c2ccc(Cl)cc2)n1 | 37* | 0% | 10% | 5% | 9% | 55*
COCCNC(=O)CN1C(=O)CCn2nc(-c3cn(C)c4ccccc34)cc21 | . | . | . | 0% | . | .
S=C(NCCc1ccccn1)Nc1ccc(Cl)cc1 | 39* | 2% | 0% | -8% | -9% | 48*
O=C(Nc1nnc(S(=O)(=O)N2CCOCC2)s1)c1ccccc1 | 11* | -27% | -1% | -29% | -2% | 22
C=CCNC(=O)/C=C/c1c(F)cccc1Cl | 29* | 1% | -8% | -11% | -4% | 57*
CCOC(=O)C1CCN(C(=O)CSCc2nc(-c3ccc(OCC)cc3)oc2C)CC1 | 15* | 3% | 0% | 1% | 7% | -4
CCSc1nsc(NC(=O)Nc2ccccc2Cl)n1 | . | . | . | 4% | 1% | .
Cc1ccc(CNC(=O)CN2C(=O)COc3ccc(S(=O)(=O)Nc4ccccc4)cc32)cc1 | . | . | . | 0% | . | .
Cc1cnc(NC(=O)Cc2ccccc2Cl)s1 | 0 | -4% | -2% | 17% | 52% | 17
Cc1cccc(NC(=O)c2cc(=O)c3ccccc3o2)n1 | 24* | 1% | -2% | 0% | -3% | 56
O=C(c1cc(COc2cccc(C(F)(F)F)c2)on1)N1C[C@@H]2CCC[C@H]1C2 | 34* | . | -1% | -10% | -2% | 77*
N#C/C(=C1/SCC(c2ccccc2Cl)S1)n1ccnc1 (stereo not given) | . | . | . | 3% | . | .
COc1ccc(-n2nc(C(=O)NCC(=O)N3CCCCCC3)c3ccccc3c2=O)c(OC)c1 | 16* | 0% | 0% | 3% | 9% | 55
COc1cccc(-c2ccc(SCC(=O)c3ccccc3)nn2)c1 | 21 | -8% | -3% | -9% | -10% | 48*
O=C(Nc1nc(SCc2ccc(F)cc2)ns1)c1ccco1 | 16* | 4% | -6% | 1% | ? | 34
COc1ccc(S(=O)(=O)n2nc(C)c(S(=O)(=O)N3CCCCC3)c2C)cc1 | . | . | . | 12% | . | .
C=C1C=CS(=O)(=O)N(Cc2ccccc2)C1 | -10 | 5% | . | . | . | -14
O=C(CCc1nnc(-c2ccc3c(c2)OCO3)o1)N1CCC(c2ccc(F)cc2)C1 (stereo not given) | 31* | -3% | -8% | -14% | -26% | 108*
S=C(Nc1ccccc1)Nc1ccccc1-n1cccc1 | 22* | -7% | 0% | -12% | -13% | 28
O=C(Cn1cnc2onc(-c3ccc(F)cc3)c2c1=O)Nc1cccc(C(F)(F)F)c1 | . | . | . | 7% | . | .
O=C(Nc1sc2c(c1C(=O)NC1CCCCC1)CCC2)c1ccco1 | 16 | 5% | 0% | 0% | 3% | 26
CCc1ccc(NC(=O)CSC2=Nc3ccccc3C3=NC(CCC(=O)NCc4ccco4)C(=O)N23)cc1 (stereo not given) | . | . | . | -1% | . | .
CCOc1ccc(NC(=S)N=Nc2c(O)[nH]c3ccccc23)cc1 | 13* | 6% | 2% | 2% | 5% | 14
